From the supplement of paper PMC5662767
Counter-ions that a name gives are not always drawn.

Test system: Drosophila S2 cl14 SmoIP sensor cells
Test: normalized SmoIP GFP fluorescence (untreated unstimulated = 0%, untreated Hh-stimulated = 100%); higher = more Smo activation sensor fluorescence
Settings: compound concentration: 2 uM, 24 h
[1] = stimulation: Hh conditioned medium (+Hh)
[2] = stimulation: mock conditioned medium (-Hh)
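Also: flow cytometry read-out as median GFP intensity of gated cells, compounds added 30 min before Hh-conditioned or mock medium, mock-treated cells serving as unstimulated baseline.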

SMILES	normalized SmoIP GFP fluorescence [1] [%]	normalized SmoIP GFP fluorescence [2] [%]
Cn1cnc(N)c2ncnc1-2 [3-methyladenine]	111	-4.89
O=C1C(=O)N(Cc2ccc(Cl)c(Cl)c2)c2ccccc21 [apoptosis-activator-2]	103	-2.82
O=S(=O)(c1cccc2cnccc12)N1CCCNCC1 [Fasudil-HCl(HA-1077)]	97	-3.93
COc1cc(Nc2c(C#N)cnc3cc(OCCCN4CCN(C)CC4)c(OC)cc23)c(Cl)cc1Cl [Bosutinib]	143	9.08
CCc1cncnc1N1CCN(Cc2nc3ccc(C(F)(F)F)cc3[nH]2)CC1	121	0.966
CCOC(=O)[C@H](CCc1ccccc1)N[C@H]1CCCN2CCC[C@H](C(=O)O)N2C1=O [cilazapril-monohydrate-inhibace]	111	6.28
Cc1ccccc1-n1c(Cn2nc(-c3cccc(O)c3)c3c(N)ncnc32)nc2cccc(C)c2c1=O	101	-5.98
CN1CCC(NC(=O)c2cc(-c3c(O)cc(O)cc3Oc3ccc([N+](=O)[O-])cc3)on2)CC1	129	4.56
Clc1ccc2c(c1)CCc1cccnc1C2=C1CCNCC1 [desloratadine]	109	1.21
C[C@@H](NCCCc1cccc(C(F)(F)F)c1)c1cccc2ccccc12 [Cinacalcet-hydrochloride]	104	5.98
CC1(C)CCC(c2ccc(Cl)cc2)=C(CN2CCN(c3ccc(C(=O)NS(=O)(=O)c4ccc(N[C@H](CCN5CCOCC5)CSc5ccccc5)c(S(=O)(=O)C(F)(F)F)c4)cc3)CC2)C1	108	20.1
CCOc1cc([C@@H](CS(C)(=O)=O)N2C(=O)c3cccc(NC(C)=O)c3C2=O)ccc1OC	142	-14.5
CN(C)CC(c1ccc(O)cc1)C1(O)CCCCC1 (stereo not given) [desvenlafaxine-succinate]	103	-5.38
CC(=O)NS(=O)(=O)c1ccc(N)cc1 [sulfacetamide-sodium]	103	-5.72
COc1ccc(-c2cc3c(C)nc(N)nc3n([C@H]3CC[C@H](OCCO)CC3)c2=O)cn1	87.2	-29.5
NCC(=O)Nc1ccc(-n2nc(C(F)(F)F)cc2-c2ccc3c(ccc4ccccc43)c2)cc1	100	0.812
CCC[C@H](NC(=O)/C(C#N)=C/c1cccc(Br)n1)c1ccccc1	114	15.7
Cc1cc(Cn2cnc3c2CC(C(=O)O)N(C(=O)C(c2ccccc2)c2ccccc2)C3)ccc1N(C)C (stereo not given)	109	-4.13
Cc1ncc(-c2ccnc(Nc3ccc(S(C)(=O)=O)cc3)n2)n1C(C)C	156	11.2
CN1CCN(C(c2ccccc2)c2ccccc2)CC1 [cyclizine-2hcl]	104	-5.15
CC(C)C[C@H](NC(=O)CNC(=O)c1cc(Cl)ccc1Cl)B1OC(=O)C(CC(=O)O)(CC(=O)O)O1	157	31
NC(=O)c1cnc(N[C@@H]2CCCC[C@@H]2N)nc1Nc1cccc(-n2nccn2)c1	166	24.4
COc1ccc2c(c1)C(=O)N(CCc1ccc(S(=O)(=O)NC(=O)NC3CCCCC3)cc1)C(=O)C2(C)C [gliquidone]	105	-4.01
O=C(NCCS(=O)(=O)c1ccc(C(F)(F)F)cn1)c1ccc(Cl)cc1	120	-14.9
CC(=O)O[C@]1(C(C)=O)CC[C@H]2[C@@H]3C=C(Cl)C4=CC(=O)[C@@H]5C[C@@H]5[C@]4(C)[C@H]3CC[C@@]21C [cyproterone-acetate]	142	-6.79
Cc1cnc(Nc2ccc(N3CCN(C)CC3)cc2)nc1Nc1cccc(S(=O)(=O)NC(C)(C)C)c1	159	-5.35
Oc1ccc([C@H]2COc3cc(O)ccc3C2)cc1 [equol]	107	-3.9
Nc1nc(N)c2nc(-c3ccccc3)c(N)nc2n1 [triamterene]	104	-6.06

SMILES	normalized SmoIP GFP fluorescence [1] [%]	normalized SmoIP GFP fluorescence [2] [%]
COCC(=O)NC/C=C/c1ccc2ncnc(Nc3ccc(Oc4ccc(C)nc4)c(C)c3)c2c1	71.1	2.43
COc1ccc(-c2nc3ccc(C4=NNC(=O)CC4C)cc3[nH]2)cc1 (stereo not given) [Pimobendan(Vetmedin)]	104	4.8
COc1ncc(-c2ccc3nccc(-c4ccnnc4)c3c2)cc1NS(=O)(=O)c1ccc(F)cc1F	57.4	-10.6
N#Cc1cc(CN2CCC(Nc3ncnc4sc(Cl)cc34)CC2)ccc1F	129	-12.6
Cc1c(C(=O)Nc2ccc(N3C[C@@H](C)O[C@@H](C)C3)nc2)cccc1-c1ccc(OC(F)(F)F)cc1	114	-12.2
C=CCc1cccc(/C=N/NC(=O)CN2CCN(Cc3ccccc3)CC2)c1O	154	-5.53
O=C(CCCCCCC(=O)Nc1ccccc1)NO [Vorinostat-(SAHA)]	89.9	37.6
C/C(=N\NC(=S)N1CCC1)c1ccccn1	207	30.1
Cc1ccc(NC(=O)c2ccc(CN3CCN(C)CC3)cc2)cc1Nc1nc(-c2cccnc2)cs1 [Masitinib-(AB1010)]	113	20.6
CCn1c(-c2nonc2N)nc2c(C#CC(C)(C)O)ncc(OC[C@H]3CCCNC3)c21	98.8	-8.56
CC(=O)OCC(=O)NCCCOc1cccc(CN2CCCCC2)c1 [roxatidine-acetate-hcl]	142	-6.97
Cc1nnc(C(C)C)n1C1C[C@H]2CC[C@@H](C1)N2CC[C@H](NC(=O)C1CCC(F)(F)CC1)c1ccccc1 (stereo in doubt) [Maraviroc]	122	-13.4
CCOC(=O)C1=C(C)NC(C)=C(C(=O)OC)C1c1cccc([N+](=O)[O-])c1 (stereo not given) [Nitrendipine]	117	-12
C#CCN[C@@H]1CCc2ccccc21 [rasagiline-mesylate]	120	-13.4
O=C1CCc2cc(OCCCCc3nnnn3C3CCCCC3)ccc2N1 [Cilostazol]	116	2.11
CC(C)(Cc1ccc2ccccc2c1)NC[C@@H](O)COc1cccc(Cl)c1C#N	157	12.8
Cc1cc(CN2CCN(c3c(Br)cnc4nc(-c5ccc(N6CCN(C)CC6)cc5)[nH]c34)CC2)no1	123	20.5
CN(C)Cc1ccc(-c2nc3cccc4c3n2CCNC4=O)cc1	120	-14.3
CCS(=O)(=O)Nc1ccc2c(c1)/C(=C(/Nc1ccc(CN3CCCCC3)cc1)c1ccccc1)C(=O)N2 [Hesperadin]	94.8	12.7
COc1ccc(CNC(=O)Nc2ncc([N+](=O)[O-])s2)cc1	111	-11
Cc1ccc(-c2cc(C(F)(F)F)nn2-c2ccc(S(N)(=O)=O)cc2)cc1 [Celecoxib]	111	2.11
CCCC(CCC)C(=O)O [Divalproex-sodium]	134	-10.4
Cc1cnc(-c2cnc(NCCNc3ccc(C#N)cn3)nc2-c2ccc(Cl)cc2Cl)[nH]1	118	-0.151
CC1(C)CCC2=C(O1)c1ccccc1C(=O)C2=O [beta-lapachone]	113	-0.264
Cc1ccc(-c2c(-c3nn(C)c4ncnc(N5CC[C@H](N6CCCCC6)C5)c34)cnn2C)cc1	114	-2.71
Cc1csc(-c2nnc(Nc3ccc(Oc4ncccc4-c4ccnc(N)n4)cc3)c3ccccc23)c1	102	-0.747
COc1cccc(C=NCCN=Cc2cccc(OC)c2[O-])c1[O-].[Cl-].[Mn+3]	114	-2.2
